Sampled rows, rich in hits. Any-hit rate of the full collection: about 1.7%.
F508del corr: correctors of CFTR F508del function in bronchial epithelial cells | CFBE cells, YFP halide quenching; stimulated with forskolin plus potentiator P3; % fluorescence drop versus neutral controls | activity (quench increase), % at 7.58 µM | 350,000 tested, 0.36% active | AID 720511;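 active = mean added fluorescence quench of at least 8% versus neutral control, with both replicates also reaching 8%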;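 note: cells transiently co-express mutant CFTR-F508del with the halide-sensitive YFP; corrector assay measuring rescue of mutant channel to the surface after 24 h compound exposure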
Vif inh: inhibitors of HIV Vif | HEK293T cells, Vif self-association by quenched fluorescence, imaging, 24 h | inhibition, % at 7.49 µM | 340,000 tested, 0.35% active; in the data active = inhibition above about 50%, passing the limit was not always enough
FGF22 binding-1: shifts melting point of recombinant human FGF22; 340,000 tested, 1.5% active; Q9HCT0; AID 651658; recombinant FGF22 thermal shift, SYPRO orange fluorescence; percent of sucrose octasulfate shift, DMSO zero; activity (Tm shift, normalised), % at 9.99 µM;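 active = mean Tm shift, scaled 0 neutral to 100 positive control, at about 1.3% or above, every replicate too, limit read from the data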
Target sequence (Q9HCT0 whole entry, looked up): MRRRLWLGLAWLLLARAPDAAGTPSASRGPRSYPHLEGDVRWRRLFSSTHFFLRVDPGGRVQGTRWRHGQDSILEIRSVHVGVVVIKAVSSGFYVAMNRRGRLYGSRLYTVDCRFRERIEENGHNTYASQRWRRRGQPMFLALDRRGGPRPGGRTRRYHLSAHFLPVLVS
FGF22 binding-2: binders of human FGF22 by thermal shift | shares compounds with FGF22 binding-1 | recombinant FGF22 thermal shift, SYPRO orange fluorescence | thermal shift activity, °C (ΔTm) at 38 µM | 1,000 tested, 2% active | AID 720646;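 active = fitted rise in melting shift crosses a set limit at or below the top valid dose tested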
FGF22 TSA: FGF22 (human) binding by thermal shift; shares compounds with FGF22 binding-1; Thermal shift assay, SYPRO orange, melting temperature shift; Tm shift (activity), % at 38 µM; 50 tested, under 10 active;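 active = compounds whose fitted dose curve of melting temperature shift rises past a set threshold within the tested doses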
TSA no protein: counter-screen for FGF22 binders: compound-only thermal shift, no protein; shares compounds with FGF22 binding-1; compound-only SYPRO orange thermal shift counter-screen; AC50, µM (highest dose often 38 µM); 1,000 tested, 2% active;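 active = rising signal whose fitted curve reaches the 0.54 level within the top valid dose, showing a melting point, actives reach about 13 µM in these data; inactive = the rest, including activity in the opposite direction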; note: value is where the raw curve crosses a fixed level and not half-maximal
A number is an active result; - = inactive; . = no result given.

SMILES	F508del corr	Vif inh	FGF22 binding-1	FGF22 binding-2	TSA no protein	others
CCC(=O)N1[C@@H]2c3ccc(C4=CCCC4)c(=O)n3C[C@@H]2[C@@H](CO)[C@@H]1C(=O)NCc1ccccc1	-	.	-	.	.
COCC(=O)N1[C@H](CO)[C@H]2c3ccccc3N(C(=O)c3cccnc3)C[C@H]21	-	.	-	.	.
C[C@H](CO)N1C[C@H](C)[C@H](CN(C)C(=O)[C@H]2CCCN2C)OCc2ccccc2-c2c(n(C)c3ccccc23)C1=O	-	.	-	.	.
Cc1cccc(NC(=O)NC(C)C(c2cccs2)N2CCOCC2)c1 (configuration not stated)	-	-	-	.	.
CO[C@@H]1CN(C)C(=O)c2cc(NC(=O)NC(C)C)ccc2OC[C@H](C)N(C(=O)C2CCC2)C[C@@H]1C	-	.	-	.	.
Cc1ccc(S(=O)(=O)N(C)C[C@@H]2OCCCC[C@H](C)Oc3ccc(NC(=O)Nc4ccc(C(F)(F)F)cc4)cc3C(=O)N([C@H](C)CO)C[C@@H]2C)cc1	-	.	-	.	.
CCCCNc1c(-c2ccc(OC)c(Sc3ccc(OC)cc3)c2)nc2ccccn12	.	-	.	.	.
C=CCOc1c(/C=N\NC(N)=O)cccc1OC	-	-	-	.	.
CCCNC(=O)COC(=O)c1ccccc1C(=O)N(C)C1CCCCC1	-	-	13.8	-	-	FGF22 TSA=-
O=C(NC1CCCCC1)N1CC(=O)N2[C@H](C1)[C@@H](c1ccc(-c3cccc(F)c3)cc1)[C@@H]2CO	-	.	2.3	-	-
C[C@@H]1CN([C@@H](C)CO)C(=O)c2cccc(NC(=O)c3nc4ccccc4s3)c2O[C@@H]1CN(C)S(C)(=O)=O	-	.	-	.	.
O=C(NCc1ccccc1)c1cc(C2CCCN(S(=O)(=O)c3cccc4cccnc34)C2)on1 (configuration not stated)	-	-	-	.	.
C[C@@H](NC(=O)C[C@@H]1C[C@@H]2c3cc(NC(=O)CC4CC4)ccc3O[C@@H]2[C@@H](CO)O1)c1ccccc1	-	.	.	.	.
CCOC(=O)c1sc2nc(-c3ccccc3)ccc2c1N	.	-	.	.	.
O=C(Nc1cccnc1)c1ccc(-c2ccccc2)cc1	-	-	-	.	.
CC1(C(=O)NS(=O)(=O)Cc2cccc(Cl)c2)CCN1C(=O)C1(c2ccc(Cl)cc2)CCC1 (configuration not stated)	-	-	1.5	.	-
Cc1ccc(Nc2nc3ccccc3nc2-n2nc(C)cc2C)cc1	-	.	-	.	.
COc1ccc(NC(=O)N(C)C[C@@H]2Oc3ccc(NS(=O)(=O)c4cccs4)cc3CC(=O)N([C@H](C)CO)C[C@H]2C)cc1	-	.	28	-	-
COC(=O)[C@]1(C)CCC[C@@]2(C)C3CC[C@]4(OC(C)=O)C[C@@]3(CCC21)CC4=O (some centres not stated)	-	-	-	.	.
COc1ccc2nc(C)cc(SCC(=O)N/N=C/c3ccc(O)cc3O)c2c1	.	-	.	.	.
CC(C)C#Cc1cnc2c(c1)C(=O)N([C@@H](C)CO)C[C@H](C)[C@@H](CN(C)C(=O)c1ccccn1)O2	-	.	-	.	.
CCNC(=O)[C@H]1[C@H](CO)[C@H]2Cn3c(ccc(-c4ccccc4)c3=O)[C@H]2N1CC1CC1	-	.	-	.	.
O=C(c1ccccc1F)N1CC(=O)N2[C@@H](CO)[C@H](c3ccc(-c4ccc(F)cc4)cc3)[C@@H]2C1	-	.	1.8	-	-
CS(=O)(=O)N1CC2(C1)[C@@H](c1ccccc1)[C@@H](CO)N2Cc1ccccn1	-	.	-	.	.
COC(=O)C[C@H]1CC[C@@H]2[C@@H](COc3ccc(NC(=O)Nc4cccc(C#N)c4)cc3C(=O)N2C)O1	-	.	2.0	-	-	FGF22 TSA=-
SMILES	F508del corr	Vif inh	FGF22 binding-1	FGF22 binding-2	TSA no protein	others
C/C=C/c1ccc2c(c1)O[C@@H](CN(C)CC1CCOCC1)[C@H](C)CN([C@H](C)CO)S2(=O)=O	-	.	.	.	.
COc1ccc(S(=O)(=O)Nc2ccc3c(c2)C(=O)N([C@H](C)CO)C[C@H](C)[C@H](CN(C)C(=O)Nc2ccc(F)cc2)O3)cc1	-	.	-	.	.
Clc1ccc(-c2nnc(-c3ccccc3)c(-c3ccccc3)n2)cc1	-	-	-	.	.
O=S1(=O)N=C(N/N=C/c2ccccn2)c2ccccc21	.	-	.	.	.
C[C@H]1CN([C@@H](C)CO)C(=O)c2cc(C#CC(C)(C)O)cnc2O[C@@H]1CN(C)C(=O)CN(C)C	-	.	-	.	.
COc1nsnc1NS(=O)(=O)c1ccc(NC(=S)NC(=O)c2cccnc2)cc1	.	-	1.6	-	-
C/C=C/c1cnc2c(c1)C(=O)N([C@H](C)CO)C[C@@H](C)[C@@H](CN(C)C(=O)Cc1ccccn1)O2	-	.	-	.	.
N#C[C@H]1[C@H](c2ccccc2-c2ccc(F)cc2)[C@@H](CO)N1C(=O)Cc1cccnc1	-	.	-	.	.
CC(=O)c1ccc(NC(=O)c2noc(C(C)C)c2[N+](=O)[O-])cc1	-	-	1.7	-	-
COc1ccc(S(=O)(=O)Nc2ccc3c(c2)C(=O)N([C@H](C)CO)C[C@H](C)[C@H](CN(C)CC2CC2)OCCCC[C@H](C)O3)cc1	-	.	1.4	-	-
COCCCNC(=O)CCc1nnc2ccc(N3CCC(C)CC3)nn12	-	-	-	.	.
CC(C)NC(=O)Nc1ccc2c(c1)C(=O)N([C@H](C)CO)C[C@H](C)[C@H](CN(C)C(=O)NC(C)C)O2	-	.	-	.	.
CN1C(=O)c2cc(NC(=O)c3cccc(F)c3)ccc2OC[C@H]2O[C@@H](CC(=O)NCC3CCCCC3)CC[C@H]21	.	.	2.3	-	-
Cc1noc(C)c1NC(=O)Nc1ccc2c(c1)C(=O)N([C@@H](C)CO)C[C@@H](C)[C@@H](CN(C)C(=O)CCCN(C)C)OCCCC[C@H](C)O2	-	.	-	.	.
CC(C)CC#Cc1cnc2c(c1)C(=O)N([C@@H](C)CO)C[C@H](C)[C@@H](CN(C)Cc1ccccn1)O2	-	.	1.6	-	-
CC(=O)N[C@H]1CC[C@@H](CCNC(=O)C2CCCCC2)O[C@@H]1CO	-	.	.	.	.
O=C(N/N=C/c1ccncc1)c1cc2ccccc2o1	-	-	1.8	-	-
COC(=O)C[C@H]1CC[C@@H]2[C@@H](COc3ccc(NC(=O)Nc4ccc(C#N)cc4)cc3C(=O)N2C)O1	-	.	1.3	-	2.4µM	FGF22 TSA=-
Cc1noc(C)c1S(=O)(=O)Nc1cccc2c1O[C@H](CN(C)C(=O)Nc1ccc(C(F)(F)F)cc1)[C@H](C)CN([C@H](C)CO)C2=O	-	.	-	.	.
COc1ccc(CN(C)C[C@H]2Oc3c(NS(C)(=O)=O)cccc3C(=O)N([C@@H](C)CO)C[C@H]2C)cc1	-	.	3.1	-	-
O=C(C[C@@H]1CC[C@@H]2[C@H](COC[C@@H](O)CN2Cc2ccc(C(F)(F)F)cc2)O1)NCCc1ccccc1	-	.	-	.	.
Cc1noc2ncnc(Oc3ccccc3)c12	.	-	.	.	.
